Experimental data: PubChem BioAssay (NCI)
About 79,000 compounds went through this panel and 15% of them were active in at least one assay; those are over-represented in the sample as a whole. Unmarked numbers belong to inactive results. The source made the active and inactive calls. Cut-off read from the data, not from the text of the source: active = growth inhibition above about 70%; inactive = the rest.

Experiments:
[1] = NCI Yeast Anticancer Drug Screen. Data for the rad50 strain (AID 155);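 note: 0% = growth of vehicle-only cultures of the same strain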; details: S. cerevisiae rad50 strain growth inhibition; at 50.0 µM; stronger effect = higher value
Procedure, shortened: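 DNA repair mutant yeast, compound exposure, growth read-out; inhibition is taken relative to vehicle.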

[2] = NCI Yeast Anticancer Drug Screen. Data for the mec2-1 strain (AID 157); details: S. cerevisiae mec2-1 strain, at 50.0 µM, stronger effect = higher value
Procedure, shortened: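 Compounds were applied to mec2-1 yeast cells. Their growth was then compared with that of vehicle-treated cultures to give growth inhibition.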

[3] = NCI Yeast Anticancer Drug Screen. Data for the sgs1 mgt1 strain (AID 161);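 note: 0% = growth of cultures given vehicle only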; details: S. cerevisiae sgs1 mgt1 strain, at 50.0 µM, stronger effect = higher value
Procedure, shortened: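 Growth of a repair-deficient yeast mutant was monitored after compound treatment and expressed as inhibition relative to vehicle-treated cultures.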

[4] = NCI Yeast Anticancer Drug Screen. Data for the cln2 rad14 strain (AID 165);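 note: 0% = growth equal to vehicle treated cultures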; details: S. cerevisiae cln2 rad14 strain, at 50.0 µM, stronger effect = higher value
Procedure, shortened: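 Strain: cln2 rad14 yeast, altered in cell cycle control and DNA damage repair. Read-out: growth inhibition vs vehicle.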

[5] = NCI Yeast Anticancer Drug Screen. Data for the bub3 strain (AID 167); details: S. cerevisiae bub3 mutant strain, at 50.0 µM, stronger effect = higher value
Procedure, shortened: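 In this screen, a yeast mutant lacking normal mitotic checkpoint function is challenged with compound. Relative growth versus vehicle gives the inhibition value.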

[6] = NCI Yeast Anticancer Drug Screen. Data for the mlh1 rad18 strain (AID 175); details: S. cerevisiae mlh1 rad18 strain growth inhibition; at 50.0 µM; stronger effect = higher value
Procedure, shortened: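 A repair-deficient yeast strain is exposed to test compound, and growth is scored relative to vehicle-treated controls.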

Compound | growth inhibition [1] [%] | growth inhibition [2] [%] | growth inhibition [3] [%] | growth inhibition [4] [%] | growth inhibition [5] [%] | growth inhibition [6]
Oc1[nH]c2ccccc2c1N=Nc1nc(-c2ccc(Br)cc2)cs1 | -24.9 | -24.8 | -17.4 | -10.2 | 12 | 5.5%
CC(=O)NCC1OC2COC(c3ccccc3)OC2C2N=C(c3ccccc3)OC12 (stereo not given) | -9.45 | 1.3 | 8.5 | 7.8 | 14.8 | 81.8% (active)
NC(CSS(=O)(=O)O)=NCCSS(=O)(=O)O | -20.4 | -12.4 | -3.45 | 7.45 | -2.4 | 3.95%
COc1ccc(-c2cc(=O)c3c(O)cc(O)cc3o2)c(OC)c1OC | -22.2 | -17.7 | -21.1 | 6.95 | -26.6 | 4.05%
O=C(CBr)c1cc(-c2ccc(Cl)cc2)nc2c(-c3ccccc3)cccc12 | 14.2 | 1.2 | 27.6 | 48.9 | 2.15 | 14.4%
c1ccc2c(c1)nc(NC1CCCC1)c1[nH]c(C3CCCC3)nc12 | -26.1 | -36.6 | -56.9 | -10.3 | -29.2 | -50%
NNC(=O)c1ccc(OCc2nc3ccccc3[nH]2)cc1 | -14.8 | -31.9 | 1.2 | 5.1 | -87.2 | -18.7%
COc1ccc(-c2nnc(Cl)o2)cc1 | -1.95 | 14.8 | -6.75 | -25.9 | -21.1 | -0.5%
CN(C)NC(=O)Nc1ccc2ccccc2c1 | -39.4 | -30.7 | -8.55 | -41 | -24.2 | -24.4%
CCNC(CC1CCCCC1)C(=O)O (stereo not given) | -6.15 | 7.5 | -1.8 | 14.2 | 13.2 | 6.35%
CCOC(=O)c1ccc(N(CC(=O)O)S(=O)(=O)c2ccc(C)cc2)s1 | 17.5 | -1 | 2.5 | 16.6 | 0.85 | -8.8%
COc1ccc(Cl)[n+]([O-])n1 | -20.3 | -4.15 | -2 | 0.8 | -10.3 | -29.6%
CN(CCC1(C)C(=O)CCc2ccccc21)Cc1ccccc1 (stereo not given) | 12.9 | 21.8 | 22.8 | 30.9 | 14.1 | 17.1%
OC(c1cc2ccccc2c2ccccc12)C1CCCCN1 (stereo not given) | 21.9 | 16.9 | 43.8 | 13.2 | 20 | 36.2%
CN1/C(=C/C=C/C=C/C=C2C(=O)c3ccccc3C2=O)C(C)(C)c2ccccc21 | -13.6 | 10.5 | 16.1 | -39.5 | -8.9 | 26.8%
NNC(=S)N/N=C/c1ccco1 | -9.6 | -9.7 | -29.4 | -19.2 | -8.7 | -14.2%
CCCCCC(=O)OCC(Br)CBr (stereo not given) | -7.6 | -10.6 | 22.5 | -23.1 | 40.5 | 1.1%
O=C(CC12C3C4C1C1C2C3C41CC(=O)NO)NO (stereo not given) | -28.8 | -28.1 | -29.2 | 11.9 | -19.9 | -10.9%

Compound | growth inhibition [1] [%] | growth inhibition [2] [%] | growth inhibition [3] [%] | growth inhibition [4] [%] | growth inhibition [5] [%] | growth inhibition [6]
NNC(=O)C1CC1 | 0.5 | -25.9 | -5.65 | 2.8 | -14.1 | -4.55%
O=C1C=C(n2ccccc2=O)CCC1 | 8.05 | 2.15 | 11.4 | -29.1 | -1.8 | 0.05%
C/C(CC(c1ccccc1)c1ccccc1)=N\Nc1ccc([N+](=O)[O-])cc1[N+](=O)[O-] | 13.4 | 3.95 | 14.4 | 19.2 | 7.4 | 8.55%
CCN(CC)c1ccc2cc(-c3nc4ccccc4n3C)c(=O)oc2c1 | 14.8 | -6 | 2.2 | 6.55 | 1.35 | 14.1%
O=[N+]([O-])c1ccc(Nc2ccccc2)nc1 | -22.7 | -35.5 | 7.35 | 2.7 | -5.5 | -5.05%
Nc1nc2c(c(=O)[nH]1)NC(CCNc1ccc(C(=O)NC(CCC(=O)O)C(=O)O)cc1)CN2 (stereo not given) | 14 | 14.9 | 25.6 | 19.6 | 7.65 | 16.1%
CCCCOC(=O)COc1ccc(OC)cc1 | -4.5 | -22.1 | -13.3 | -34.6 | 3.45 | 6.2%
COc1ccc(C(=O)Nc2ccccc2CCC2CCCCN2C)cc1 (stereo not given) | 29.2 | 3 | 10.3 | 22.4 | 1.15 | 19%
Cc1nc(N)c(-c2ccccc2)s1 | 18.1 | -15.9 | 7.2 | -11.2 | -7.85 | 11.9%
O=C(NNC1=NCCCN1)c1ccco1 | 2.1 | -0.75 | 9.25 | -22.2 | 7.5 | -3.85%
Nc1c(F)c(F)c(C(=O)O)c(F)c1F | -16.1 | -20.6 | -10.4 | -3.9 | -4.8 | -29.4%
Cc1cccc(OC(=O)Oc2cccc(C)c2)c1 | -5.75 | -9.25 | -4.35 | -15.7 | 20.6 | 31.1%
CCSC1OC(C(COC(C)=O)OC(C)=O)C(OC(C)=O)C1NC(=O)OCc1ccccc1 (stereo not given) | -0.05 | 5.75 | -4.5 | 7.2 | 1 | -18.1%
Cc1ccc(-n2cc(-c3ccc(Cl)cc3)c3c(=N)n(N)cnc32)cc1 | -12.2 | -14.2 | 49.8 | 26.2 | 16.8 | 47%
O=C1CCCCCCN1 | 8.9 | -33.4 | 1.5 | 16.6 | -17.2 | 12.6%
Cc1ccc(N=Nc2c(O)c(S(=O)(=O)O)cc3cc(S(=O)(=O)O)ccc23)c(C)c1 | 8.55 | -19.6 | -13.8 | 6.3 | -14 | 2.55%
C/C=C(/C)C1(O)CCCCC1O (stereo not given) | -4.2 | 1.15 | 1.2 | -2.7 | -4 | -11.3%
